# According to PMC7862700, “An all-to-all approach to the identification of sequence-specific readers for epigenetic DNA modifications on cytosine”:
# Assays:
# Assay in all cases: DAPPL (digital affinity profiling via proximity ligation, sequencing); 10 mM Tris-HCl pH 7.5, 50 mM NaCl, 1 mM DTT, 4% glycerol, room temperature, 30 min; GST-TFs on glutathione beads, 16-mer random dsDNA library, 0.1% formaldehyde crosslink after washing; high values mean tight binding
# [1] = biological target: T1, FLI1 (Homo sapiens, UniProt Q01543 1-452); conditions: protein: recombinant; tags: N-terminal GST; dsDNA, one strand shown
# T1 sequence: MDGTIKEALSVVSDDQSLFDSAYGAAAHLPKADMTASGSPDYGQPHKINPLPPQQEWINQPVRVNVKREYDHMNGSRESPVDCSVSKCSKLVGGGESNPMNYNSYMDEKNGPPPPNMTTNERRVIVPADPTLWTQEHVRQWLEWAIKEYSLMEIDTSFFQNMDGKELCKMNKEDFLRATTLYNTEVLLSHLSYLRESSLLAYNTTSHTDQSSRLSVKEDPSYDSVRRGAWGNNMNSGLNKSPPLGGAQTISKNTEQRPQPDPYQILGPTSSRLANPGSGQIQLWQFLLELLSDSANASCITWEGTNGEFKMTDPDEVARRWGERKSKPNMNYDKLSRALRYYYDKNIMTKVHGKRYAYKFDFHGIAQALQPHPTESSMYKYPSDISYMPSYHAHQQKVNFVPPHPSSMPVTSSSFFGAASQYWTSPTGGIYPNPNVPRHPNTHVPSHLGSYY
# Summary of the method: (§1)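 GST fusions of human transcription factors were expressed in yeast and captured with glutathione beads. Once given DNA barcodes and pooled alongside a tag-only sample, they were incubated for 30 min at room temperature with 200 nmole of a random double-stranded 16-mer DNA library in Tris/NaCl/DTT/glycerol buffer, then washed, crosslinked (0.1% formaldehyde), proximity-ligated, PCR-amplified and sequenced on an Illumina NextSeq500. The binding signal of each hexamer is its read frequency for a factor divided by its frequency for the tag-only sample.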
# [2] = biological target: T2, ELK1 (Homo sapiens, UniProt P19419 1-428); conditions: protein: recombinant; tags: N-terminal GST; dsDNA, one strand shown
# T2 sequence: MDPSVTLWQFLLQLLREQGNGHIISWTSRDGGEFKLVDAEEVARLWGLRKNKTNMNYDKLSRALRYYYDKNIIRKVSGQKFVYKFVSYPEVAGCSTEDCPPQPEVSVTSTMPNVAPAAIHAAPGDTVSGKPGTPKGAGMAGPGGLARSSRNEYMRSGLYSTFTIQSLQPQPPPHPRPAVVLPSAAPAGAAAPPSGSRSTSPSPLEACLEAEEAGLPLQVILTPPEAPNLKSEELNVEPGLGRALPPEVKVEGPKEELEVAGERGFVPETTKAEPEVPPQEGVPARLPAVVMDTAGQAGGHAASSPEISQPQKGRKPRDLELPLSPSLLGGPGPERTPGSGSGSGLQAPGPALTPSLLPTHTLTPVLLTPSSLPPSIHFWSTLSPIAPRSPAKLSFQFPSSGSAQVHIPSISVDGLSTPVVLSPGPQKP
# Summary of the method: as §1
# [3] = biological target: T3, GABPA (Homo sapiens, UniProt Q06546 1-454); conditions: protein: recombinant; tags: N-terminal GST; dsDNA, one strand shown
# T3 sequence: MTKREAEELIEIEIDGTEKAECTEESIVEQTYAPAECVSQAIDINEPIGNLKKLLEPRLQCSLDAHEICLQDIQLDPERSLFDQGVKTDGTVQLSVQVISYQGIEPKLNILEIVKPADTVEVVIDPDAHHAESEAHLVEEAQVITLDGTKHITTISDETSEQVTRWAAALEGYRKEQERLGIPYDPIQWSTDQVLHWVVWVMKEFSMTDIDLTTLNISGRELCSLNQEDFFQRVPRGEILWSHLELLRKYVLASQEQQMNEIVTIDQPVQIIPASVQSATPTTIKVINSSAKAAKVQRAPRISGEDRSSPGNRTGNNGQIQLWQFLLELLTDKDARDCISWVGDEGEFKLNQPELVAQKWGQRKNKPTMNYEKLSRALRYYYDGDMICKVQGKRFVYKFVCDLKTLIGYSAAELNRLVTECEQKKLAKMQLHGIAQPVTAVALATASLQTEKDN
# Summary of the method: as §1
# [4] = biological target: T4, ERG (Homo sapiens, UniProt P11308 1-479); conditions: protein: recombinant; tags: N-terminal GST; dsDNA, one strand shown
# T4 sequence: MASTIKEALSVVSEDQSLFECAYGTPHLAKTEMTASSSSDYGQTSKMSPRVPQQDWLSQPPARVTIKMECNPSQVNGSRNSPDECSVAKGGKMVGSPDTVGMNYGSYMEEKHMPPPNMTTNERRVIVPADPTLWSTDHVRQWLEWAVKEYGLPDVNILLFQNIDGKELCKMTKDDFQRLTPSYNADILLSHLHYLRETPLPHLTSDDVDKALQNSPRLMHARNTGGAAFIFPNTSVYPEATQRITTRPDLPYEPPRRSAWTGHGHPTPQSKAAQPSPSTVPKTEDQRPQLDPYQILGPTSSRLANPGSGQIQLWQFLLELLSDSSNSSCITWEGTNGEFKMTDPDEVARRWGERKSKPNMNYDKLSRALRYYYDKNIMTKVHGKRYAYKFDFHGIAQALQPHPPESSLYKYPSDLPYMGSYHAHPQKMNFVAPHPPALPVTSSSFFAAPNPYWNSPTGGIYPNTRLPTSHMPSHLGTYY
# Summary of the method: as §1
# [5] = biological target: ELF1 (Homo sapiens, UniProt P32519 1-619); conditions: protein: recombinant; tags: N-terminal GST; dsDNA, one strand shown
# Summary of the method: as §1
# [6] = biological target: T5, EHF (Homo sapiens, UniProt Q9NZC4 1-300); conditions: protein: recombinant; tags: N-terminal GST; dsDNA, one strand shown
# T5 sequence: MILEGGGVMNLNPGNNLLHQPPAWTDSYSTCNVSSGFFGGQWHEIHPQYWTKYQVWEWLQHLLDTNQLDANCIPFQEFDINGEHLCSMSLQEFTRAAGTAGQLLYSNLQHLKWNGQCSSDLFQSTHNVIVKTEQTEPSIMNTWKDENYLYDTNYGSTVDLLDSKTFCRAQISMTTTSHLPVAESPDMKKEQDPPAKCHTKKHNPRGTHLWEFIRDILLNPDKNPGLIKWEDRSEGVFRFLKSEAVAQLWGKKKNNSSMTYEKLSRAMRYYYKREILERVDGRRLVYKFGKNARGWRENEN
# Summary of the method: as §1
# [7] = biological target: SPI1 (Homo sapiens, UniProt P17947 1-270); conditions: protein: recombinant; tags: N-terminal GST; dsDNA, one strand shown
# Summary of the method: as §1
# [8] = biological target: SPIB (Homo sapiens, UniProt Q01892 1-262); conditions: protein: recombinant; tags: N-terminal GST; dsDNA, one strand shown
# Summary of the method: as §1
# [9] = biological target: T6, ELK3 (Homo sapiens, UniProt P41970 1-407); conditions: protein: recombinant; tags: N-terminal GST; dsDNA, one strand shown
# T6 sequence: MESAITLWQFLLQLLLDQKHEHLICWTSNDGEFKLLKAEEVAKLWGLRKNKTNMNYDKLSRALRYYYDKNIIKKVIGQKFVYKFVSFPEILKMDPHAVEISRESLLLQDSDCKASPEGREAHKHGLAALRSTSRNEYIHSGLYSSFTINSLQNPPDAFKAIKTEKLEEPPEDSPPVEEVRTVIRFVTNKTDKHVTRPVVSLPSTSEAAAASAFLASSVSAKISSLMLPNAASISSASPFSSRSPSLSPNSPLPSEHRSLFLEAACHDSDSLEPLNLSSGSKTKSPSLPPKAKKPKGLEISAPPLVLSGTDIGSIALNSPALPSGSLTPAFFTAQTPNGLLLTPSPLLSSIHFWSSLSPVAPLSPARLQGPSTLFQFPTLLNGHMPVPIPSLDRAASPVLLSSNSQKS
# Summary of the method: as §1
# [10] = biological target: T7, FEV (Homo sapiens, UniProt Q99581 1-238); conditions: protein: recombinant; tags: N-terminal GST; dsDNA, one strand shown
# T7 sequence: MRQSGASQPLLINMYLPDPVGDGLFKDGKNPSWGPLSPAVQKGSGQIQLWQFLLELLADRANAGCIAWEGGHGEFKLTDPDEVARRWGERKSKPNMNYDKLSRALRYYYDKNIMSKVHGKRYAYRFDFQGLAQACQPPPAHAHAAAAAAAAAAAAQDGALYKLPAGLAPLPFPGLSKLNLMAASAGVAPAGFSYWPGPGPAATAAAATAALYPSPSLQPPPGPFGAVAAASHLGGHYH
# Summary of the method: as §1
# [11] = biological target: ETV5 (Homo sapiens, UniProt P41161 1-510); conditions: protein: recombinant; tags: N-terminal GST; dsDNA, one strand shown
# Summary of the method: as §1
# [12] = biological target: HSF1 (Homo sapiens, UniProt Q00613 1-529); conditions: protein: recombinant; tags: N-terminal GST; chain copies: 3; dsDNA, one strand shown
# Summary of the method: as §1
# [13] = biological target: T8, SPIC (Homo sapiens, UniProt Q8N5J4 1-248); conditions: protein: recombinant; tags: N-terminal GST; dsDNA, one strand shown
# T8 sequence: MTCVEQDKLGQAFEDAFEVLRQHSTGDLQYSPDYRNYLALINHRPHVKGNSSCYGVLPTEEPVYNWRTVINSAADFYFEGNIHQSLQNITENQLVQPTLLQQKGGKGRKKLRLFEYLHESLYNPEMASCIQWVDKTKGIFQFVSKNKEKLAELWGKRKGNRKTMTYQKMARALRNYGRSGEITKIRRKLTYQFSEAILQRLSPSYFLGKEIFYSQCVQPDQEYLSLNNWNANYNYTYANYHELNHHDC
# Summary of the method: as §1
# [14] = biological target: ELF4 (Homo sapiens, UniProt Q99607 1-663); conditions: protein: recombinant; tags: N-terminal GST; dsDNA, one strand shown
# Summary of the method: as §1
# [15] = biological target: T9, ELK4 (Homo sapiens, UniProt P28324-2 1-405); conditions: protein: recombinant; tags: N-terminal GST; dsDNA, one strand shown
# T9 sequence: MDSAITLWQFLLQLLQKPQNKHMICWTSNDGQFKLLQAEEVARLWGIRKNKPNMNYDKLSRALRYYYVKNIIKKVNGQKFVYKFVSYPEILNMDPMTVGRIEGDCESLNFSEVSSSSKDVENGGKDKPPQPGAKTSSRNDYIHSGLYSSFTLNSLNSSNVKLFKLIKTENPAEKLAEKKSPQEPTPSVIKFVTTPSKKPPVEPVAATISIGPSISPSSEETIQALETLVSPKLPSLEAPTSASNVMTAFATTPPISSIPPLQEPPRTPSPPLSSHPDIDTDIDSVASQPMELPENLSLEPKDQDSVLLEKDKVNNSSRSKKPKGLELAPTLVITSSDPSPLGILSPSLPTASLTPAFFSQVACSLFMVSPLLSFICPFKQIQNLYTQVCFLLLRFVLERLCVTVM
# Summary of the method: as §1
# [16] = biological target: T10, ETV2 (Homo sapiens, UniProt O00321 1-342); conditions: protein: recombinant; tags: N-terminal GST; dsDNA, one strand shown
# T10 sequence: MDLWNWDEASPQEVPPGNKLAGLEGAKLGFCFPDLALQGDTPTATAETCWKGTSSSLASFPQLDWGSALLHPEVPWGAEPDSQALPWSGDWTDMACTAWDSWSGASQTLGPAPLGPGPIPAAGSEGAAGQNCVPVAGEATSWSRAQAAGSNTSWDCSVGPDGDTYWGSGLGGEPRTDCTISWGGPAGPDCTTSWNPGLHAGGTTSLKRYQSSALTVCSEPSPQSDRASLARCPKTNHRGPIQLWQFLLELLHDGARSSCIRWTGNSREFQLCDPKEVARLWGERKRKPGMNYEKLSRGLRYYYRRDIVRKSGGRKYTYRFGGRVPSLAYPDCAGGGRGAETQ
# Summary of the method: as §1
# [17] = biological target: T11, ELF3 (Homo sapiens, UniProt P78545 1-371); conditions: protein: recombinant; tags: N-terminal GST; dsDNA, one strand shown
# T11 sequence: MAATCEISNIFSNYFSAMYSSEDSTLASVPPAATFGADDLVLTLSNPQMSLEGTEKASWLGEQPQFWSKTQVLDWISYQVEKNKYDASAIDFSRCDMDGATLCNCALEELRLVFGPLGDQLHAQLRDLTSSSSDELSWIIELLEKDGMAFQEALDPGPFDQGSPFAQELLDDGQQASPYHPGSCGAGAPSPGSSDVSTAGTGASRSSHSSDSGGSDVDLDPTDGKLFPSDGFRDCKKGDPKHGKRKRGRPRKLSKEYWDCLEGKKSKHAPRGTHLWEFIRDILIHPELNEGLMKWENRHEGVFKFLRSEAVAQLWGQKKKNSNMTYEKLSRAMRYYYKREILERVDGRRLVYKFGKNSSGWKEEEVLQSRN
# Summary of the method: as §1
# [18] = biological target: CRX (Homo sapiens, UniProt O43186 1-299); conditions: protein: recombinant; tags: N-terminal GST; dsDNA, one strand shown
# Summary of the method: as §1
# [19] = biological target: ETV1 (Homo sapiens, UniProt P50549 1-477); conditions: protein: recombinant; tags: N-terminal GST; dsDNA, one strand shown
# Summary of the method: as §1
# CRX, sequence (O43186 whole entry): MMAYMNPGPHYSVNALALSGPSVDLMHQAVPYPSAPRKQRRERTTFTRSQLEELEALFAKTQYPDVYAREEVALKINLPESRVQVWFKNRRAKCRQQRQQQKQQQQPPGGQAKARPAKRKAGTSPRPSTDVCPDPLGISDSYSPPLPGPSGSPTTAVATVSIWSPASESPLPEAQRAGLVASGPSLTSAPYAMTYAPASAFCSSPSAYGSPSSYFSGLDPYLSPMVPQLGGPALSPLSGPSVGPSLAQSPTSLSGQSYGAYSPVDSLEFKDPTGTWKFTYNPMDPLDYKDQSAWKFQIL
# ELF1, sequence (P32519 whole entry): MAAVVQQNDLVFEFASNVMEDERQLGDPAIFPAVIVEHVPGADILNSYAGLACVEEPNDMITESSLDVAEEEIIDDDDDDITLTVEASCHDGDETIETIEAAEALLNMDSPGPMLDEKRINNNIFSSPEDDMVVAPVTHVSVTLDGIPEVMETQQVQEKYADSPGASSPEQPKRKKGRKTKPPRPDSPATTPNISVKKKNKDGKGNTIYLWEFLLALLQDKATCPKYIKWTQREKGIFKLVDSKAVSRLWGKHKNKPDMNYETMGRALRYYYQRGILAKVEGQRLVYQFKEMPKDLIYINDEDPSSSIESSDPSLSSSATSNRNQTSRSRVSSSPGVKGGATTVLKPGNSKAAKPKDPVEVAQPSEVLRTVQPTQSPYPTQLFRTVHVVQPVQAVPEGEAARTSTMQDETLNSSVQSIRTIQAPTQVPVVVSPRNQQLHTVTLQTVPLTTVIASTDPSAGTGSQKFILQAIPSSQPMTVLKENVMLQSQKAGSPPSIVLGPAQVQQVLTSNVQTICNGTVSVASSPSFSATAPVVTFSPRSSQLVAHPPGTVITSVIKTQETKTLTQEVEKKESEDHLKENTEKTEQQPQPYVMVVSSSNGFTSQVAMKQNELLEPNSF
# ETV1, sequence (P50549 whole entry): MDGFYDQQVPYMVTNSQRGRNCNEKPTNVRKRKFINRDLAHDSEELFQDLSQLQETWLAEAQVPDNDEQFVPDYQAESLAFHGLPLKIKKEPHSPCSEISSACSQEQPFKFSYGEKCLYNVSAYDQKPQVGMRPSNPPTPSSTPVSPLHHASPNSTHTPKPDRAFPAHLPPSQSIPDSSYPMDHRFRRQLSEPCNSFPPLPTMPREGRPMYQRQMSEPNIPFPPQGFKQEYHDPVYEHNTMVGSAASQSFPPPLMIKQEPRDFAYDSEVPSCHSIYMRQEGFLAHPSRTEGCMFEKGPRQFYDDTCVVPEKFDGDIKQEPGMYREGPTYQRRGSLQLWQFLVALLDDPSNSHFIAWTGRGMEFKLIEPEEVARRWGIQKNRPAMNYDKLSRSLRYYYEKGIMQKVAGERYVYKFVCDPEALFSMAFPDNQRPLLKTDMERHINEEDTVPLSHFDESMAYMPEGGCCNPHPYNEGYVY
# ELF4, sequence (Q99607 whole entry): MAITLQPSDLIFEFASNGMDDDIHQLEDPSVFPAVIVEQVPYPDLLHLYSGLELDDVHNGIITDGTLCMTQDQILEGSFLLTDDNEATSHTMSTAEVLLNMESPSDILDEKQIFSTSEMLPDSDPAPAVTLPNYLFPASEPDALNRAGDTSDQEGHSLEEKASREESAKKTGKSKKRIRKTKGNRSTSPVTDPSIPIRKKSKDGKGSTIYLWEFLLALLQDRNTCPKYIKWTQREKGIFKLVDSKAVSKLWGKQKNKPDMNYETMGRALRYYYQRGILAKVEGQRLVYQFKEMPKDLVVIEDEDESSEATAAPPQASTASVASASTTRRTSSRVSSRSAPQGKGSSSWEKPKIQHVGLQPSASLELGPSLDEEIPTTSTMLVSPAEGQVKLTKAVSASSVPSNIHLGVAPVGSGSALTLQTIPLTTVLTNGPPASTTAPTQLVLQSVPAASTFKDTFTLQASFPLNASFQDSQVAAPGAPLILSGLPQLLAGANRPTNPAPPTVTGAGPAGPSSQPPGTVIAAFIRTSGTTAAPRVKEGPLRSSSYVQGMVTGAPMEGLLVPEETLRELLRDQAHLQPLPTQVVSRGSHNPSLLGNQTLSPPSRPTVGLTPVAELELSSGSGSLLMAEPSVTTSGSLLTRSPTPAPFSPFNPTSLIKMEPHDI
# ETV5, sequence (P41161 whole entry): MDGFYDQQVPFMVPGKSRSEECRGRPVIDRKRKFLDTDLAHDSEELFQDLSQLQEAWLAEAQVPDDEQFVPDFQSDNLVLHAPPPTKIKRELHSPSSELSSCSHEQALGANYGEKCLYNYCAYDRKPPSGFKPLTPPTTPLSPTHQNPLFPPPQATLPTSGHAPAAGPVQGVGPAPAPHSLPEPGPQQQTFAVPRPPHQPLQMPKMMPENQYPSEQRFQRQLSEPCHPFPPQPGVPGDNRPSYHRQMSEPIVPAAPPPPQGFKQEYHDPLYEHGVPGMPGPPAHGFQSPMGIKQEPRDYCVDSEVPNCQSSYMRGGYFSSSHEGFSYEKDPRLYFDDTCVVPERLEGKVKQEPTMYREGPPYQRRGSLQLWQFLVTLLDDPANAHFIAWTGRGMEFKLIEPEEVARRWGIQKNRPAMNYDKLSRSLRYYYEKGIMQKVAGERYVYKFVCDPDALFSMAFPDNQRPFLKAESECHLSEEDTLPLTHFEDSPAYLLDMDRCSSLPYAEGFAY
# HSF1, sequence (Q00613 whole entry): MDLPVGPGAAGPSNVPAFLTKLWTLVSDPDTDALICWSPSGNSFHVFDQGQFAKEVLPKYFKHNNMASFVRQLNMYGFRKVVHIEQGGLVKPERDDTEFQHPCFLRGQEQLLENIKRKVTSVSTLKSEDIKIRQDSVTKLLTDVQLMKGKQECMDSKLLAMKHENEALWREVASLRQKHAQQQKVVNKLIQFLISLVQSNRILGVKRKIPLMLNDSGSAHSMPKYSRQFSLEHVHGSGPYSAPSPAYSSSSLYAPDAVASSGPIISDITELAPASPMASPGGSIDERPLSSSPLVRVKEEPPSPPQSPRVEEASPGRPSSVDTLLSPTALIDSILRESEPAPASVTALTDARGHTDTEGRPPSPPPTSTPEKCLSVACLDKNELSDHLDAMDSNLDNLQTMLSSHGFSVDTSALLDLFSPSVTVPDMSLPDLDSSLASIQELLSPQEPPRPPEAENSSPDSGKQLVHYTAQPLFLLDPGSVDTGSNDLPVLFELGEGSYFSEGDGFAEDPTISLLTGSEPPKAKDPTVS
# SPIB, sequence (Q01892 whole entry): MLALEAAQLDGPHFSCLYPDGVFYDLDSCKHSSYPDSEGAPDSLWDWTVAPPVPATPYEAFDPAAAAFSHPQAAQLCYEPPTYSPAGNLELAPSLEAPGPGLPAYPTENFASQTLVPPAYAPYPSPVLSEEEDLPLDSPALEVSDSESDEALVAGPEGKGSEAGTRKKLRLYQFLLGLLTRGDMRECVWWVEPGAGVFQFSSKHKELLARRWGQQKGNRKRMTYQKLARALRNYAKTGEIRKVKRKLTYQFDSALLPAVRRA
sequence,measurement,setting,value
ATATGC,binding signal,[1],"1.09 fold enrichment (6-mer frequency, TF over GST control)"
same,binding signal,[2],"1.15 fold enrichment (6-mer frequency, TF over GST control)"
same,binding signal,[3],"1.15 fold enrichment (6-mer frequency, TF over GST control)"
same,binding signal,[4],"1.13 fold enrichment (6-mer frequency, TF over GST control)"
same,binding signal,[5],"1.1 fold enrichment (6-mer frequency, TF over GST control)"
same,binding signal,[6],"1.08 fold enrichment (6-mer frequency, TF over GST control)"
same,binding signal,[7],"1.16 fold enrichment (6-mer frequency, TF over GST control)"
same,binding signal,[8],"1.07 fold enrichment (6-mer frequency, TF over GST control)"
same,binding signal,[9],"1.05 fold enrichment (6-mer frequency, TF over GST control)"
same,binding signal,[10],"1.11 fold enrichment (6-mer frequency, TF over GST control)"
same,binding signal,[11],"1.15 fold enrichment (6-mer frequency, TF over GST control)"
same,binding signal,[12],"1.01 fold enrichment (6-mer frequency, TF over GST control)"
same,binding signal,[13],"1.4 fold enrichment (6-mer frequency, TF over GST control)"
same,binding signal,[14],"1.1 fold enrichment (6-mer frequency, TF over GST control)"
same,binding signal,[15],"1.28 fold enrichment (6-mer frequency, TF over GST control)"
same,binding signal,[16],"1.06 fold enrichment (6-mer frequency, TF over GST control)"
same,binding signal,[17],"1.09 fold enrichment (6-mer frequency, TF over GST control)"
same,binding signal,[18],"1.01 fold enrichment (6-mer frequency, TF over GST control)"
same,binding signal,[19],"1.11 fold enrichment (6-mer frequency, TF over GST control)"
